Measured values published in PubChem BioAssay.
The source made the active and inactive calls.

Legend:
[1] = binders of probe aFSTL3 on microarray, primary screen, stem cell growth factor project, biochemical, small-molecule microarray, fluorescence 635/667 (AID 1064); details: higher = more signal;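 also: measures binding of the biotinylated anti-FSTL3 antibody to printed compounds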
[2] = binders from COS7 lysate, DM2A8 probe, primary screen, torsin A project, cell lysate, small-molecule microarray, fluorescence 635/667 (AID 1065); details: higher = more signal, COS7 lysate expressing mutant human TOR1A
[3] = binders of probe aFGF2 on microarray, primary screen, stem cell growth factor project, biochemical, small-molecule microarray, fluorescence 635/667 (AID 1067); details: higher = more signal;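 also: measures binding of biotinylated aFGF2 protein to printed compounds on slides; z-score merges feature fluorescence and signal-to-noise across triplicate slides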
[4] = binders of probe aFGF10 on microarray, primary screen, stem cell growth factor project, biochemical, small-molecule microarray, fluorescence 635/667 (AID 1071); details: higher = more signal;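 also: score merges 667 nm spot intensity and signal to noise from triplicate slides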
[5] = biological target: Neurogenic locus notch homolog protein 2 (Homo sapiens) (UniProt Q04721); test: Notch2 binders on small-molecule microarrays, primary screen, biochemical, small-molecule microarray, 635 nm fluorescence, stem cell growth factors (AID 1073); details: Notch2 binding, higher = more signal
[6] = biological target: Pro-neuregulin-1, membrane-bound isoform (Homo sapiens) (UniProt Q02297); test: NRG1 binders on small-molecule microarrays, primary screen, psychiatric disease protein project, biochemical, small-molecule microarray, fluorescence 635/667 (AID 1075); details: NRG1 binding, 635 nm fluorescence, higher = more signal;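 also: score combines 667 nm spot fluorescence with signal to noise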
Sequence of Pro-neuregulin-1, membrane-bound isoform (Homo sapiens) (Q02297 whole entry, looked up, the tested form may be a part, canonical isoform): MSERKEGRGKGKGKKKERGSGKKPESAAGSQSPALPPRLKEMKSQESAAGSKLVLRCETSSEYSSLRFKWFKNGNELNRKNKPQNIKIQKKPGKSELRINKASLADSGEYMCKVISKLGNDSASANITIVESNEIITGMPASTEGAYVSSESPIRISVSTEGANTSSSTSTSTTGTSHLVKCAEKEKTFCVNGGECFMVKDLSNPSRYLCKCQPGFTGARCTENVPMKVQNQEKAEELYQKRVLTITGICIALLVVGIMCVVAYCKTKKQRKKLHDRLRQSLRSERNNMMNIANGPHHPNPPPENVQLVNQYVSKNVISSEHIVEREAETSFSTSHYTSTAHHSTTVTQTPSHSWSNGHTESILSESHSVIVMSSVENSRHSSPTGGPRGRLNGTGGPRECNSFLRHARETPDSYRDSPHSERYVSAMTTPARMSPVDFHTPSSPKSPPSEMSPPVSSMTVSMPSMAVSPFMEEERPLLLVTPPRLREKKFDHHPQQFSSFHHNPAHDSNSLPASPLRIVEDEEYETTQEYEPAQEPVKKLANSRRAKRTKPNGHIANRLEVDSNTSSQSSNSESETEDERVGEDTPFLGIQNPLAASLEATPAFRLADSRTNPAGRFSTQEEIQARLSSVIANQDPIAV

[7] = test system: Neuregulin-1 EGF-like domain; test: binders of neuregulin-1 EGF-like domain, primary screen, biochemical, small-molecule microarray, 635 nm fluorescence (AID 1081); details: small-molecule microarray binding, higher = more signal;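 also: binding of the protein to compounds printed on small-molecule microarray slides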
[8] = FRG1 promoter luciferase signal modulators, primary screen, FRG1 inhibition for FSHD, cell-based, C2C12 myotubes, firefly/Renilla luciferase, luminescence (AID 1084); details: higher = more signal, called active from +8 up or from −8 down
[9] = binders of probe aFST on microarray, primary screen, stem cell growth factor project, biochemical, small-molecule microarray, fluorescence 635/667 (AID 1086); details: higher = more signal;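 also: score merges 667 nm fluorescence with signal-to-noise of each printed compound spot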
[10] = binders of probe aHhip on microarray, primary screen, stem cell growth factor project, biochemical, small-molecule microarray, fluorescence 635/667 (AID 1087); details: higher = more signal;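 also: score merges spot fluorescence at 667nm with spot signal to noise ratio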
[11] = test system: PRMT1 (protein arginine N-methyltransferase 1); test: PRMT1 binders on small-molecule microarrays, primary screen, biochemical, small-molecule microarray, 635 nm fluorescence (AID 1088); details: small-molecule microarray binding, higher = more signal;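 also: binding of Prmt1 protein to compounds spotted on small-molecule microarray slides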
[12] = yeast growth modulation, basal conditions, primary screen, YJM789 clinical isolate, OD600, 24 h (AID 1089);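 also: growth of clinical yeast isolate S. cerevisiae YJM 789 seeded 1000 cells per well; test concentration not given here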; details: S. cerevisiae YJM789 growth, higher = more signal, called active from +8 up or from −8 down
[13] = fission yeast growth modulation, primary screen, strain 972, OD600, 24 h, no modulator (AID 1090);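 also: basal condition with compound alone and no growth modifier present; test concentration not given here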; details: S. pombe 972 growth, higher = more signal, called active from +8 up or from −8 down
[14] = S. cerevisiae growth modulation with rapamycin, primary screen, strain BY4716, OD600, 96 h (AID 1091); details: higher = more signal, called active from +8 up or from −8 down; also: test concentration not given here
[15] = biological target: Torsin-1A-interacting protein 2 (Homo sapiens) (UniProt Q8NFQ8); test: LULL1 binders on small-molecule microarray, primary screen, cell lysate, human LULL1 lysate, 635/667 nm fluorescence (AID 1092); details: hLULL1 lysate binding, 635 nm fluorescence, higher = more signal;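 also: probe is lysate of COS7 cells overexpressing human LULL1; score merges per-feature 667 nm fluorescence with signal-to-noise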
Sequence of Torsin-1A-interacting protein 2 (Homo sapiens) (Q8NFQ8 whole entry, looked up): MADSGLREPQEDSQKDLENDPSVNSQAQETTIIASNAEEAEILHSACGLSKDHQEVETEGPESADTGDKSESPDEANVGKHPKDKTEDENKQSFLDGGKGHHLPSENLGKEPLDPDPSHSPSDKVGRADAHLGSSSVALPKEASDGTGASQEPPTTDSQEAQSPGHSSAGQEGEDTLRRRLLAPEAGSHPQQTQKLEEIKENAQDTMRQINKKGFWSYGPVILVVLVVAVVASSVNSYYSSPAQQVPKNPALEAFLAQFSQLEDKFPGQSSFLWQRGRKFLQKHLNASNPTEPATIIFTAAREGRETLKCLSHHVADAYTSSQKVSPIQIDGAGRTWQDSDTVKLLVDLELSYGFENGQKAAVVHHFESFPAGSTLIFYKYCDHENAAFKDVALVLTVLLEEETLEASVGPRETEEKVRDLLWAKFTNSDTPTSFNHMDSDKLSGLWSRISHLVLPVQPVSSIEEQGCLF

[16] = E. coli growth modulation, two-sided OD650, primary screen, E. coli filamentation project, strain DRC41, 24 h (AID 1093); details: OD650, 24 h, higher = more signal, called active from +8 up or from −8 down;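 also: MC1000 strain lacking acrAB efflux and sulA so SOS filamentation is blocked; test concentration not given here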
[17] = small-molecule microarray binders of probe aLefty2, primary screen, biochemical, biotinylated probe, 635/667 nm fluorescence (AID 1094); details: higher = more signal;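 also: score merges spot fluorescence near 667 nm with spot signal-to-noise ratio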
[18] = test system: Noggin (protein binding on small-molecule microarray); test: Noggin binders on small-molecule microarray, primary screen, biochemical, 635/667 nm fluorescence (AID 1095); details: 635 nm fluorescence, higher = more signal;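 also: score merges 667 nm feature fluorescence with signal to noise over triplicate slides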
[19] = biological target: Neurogenic locus notch homolog protein 3 (Homo sapiens) (UniProt Q9UM47); test: NOTCH3 binders on small-molecule microarray, primary screen, biochemical, 635/667 nm fluorescence (AID 1096); details: NOTCH3 binding, 635 nm fluorescence, higher = more signal
Sequence of Neurogenic locus notch homolog protein 3 (Homo sapiens) (Q9UM47 whole entry, looked up): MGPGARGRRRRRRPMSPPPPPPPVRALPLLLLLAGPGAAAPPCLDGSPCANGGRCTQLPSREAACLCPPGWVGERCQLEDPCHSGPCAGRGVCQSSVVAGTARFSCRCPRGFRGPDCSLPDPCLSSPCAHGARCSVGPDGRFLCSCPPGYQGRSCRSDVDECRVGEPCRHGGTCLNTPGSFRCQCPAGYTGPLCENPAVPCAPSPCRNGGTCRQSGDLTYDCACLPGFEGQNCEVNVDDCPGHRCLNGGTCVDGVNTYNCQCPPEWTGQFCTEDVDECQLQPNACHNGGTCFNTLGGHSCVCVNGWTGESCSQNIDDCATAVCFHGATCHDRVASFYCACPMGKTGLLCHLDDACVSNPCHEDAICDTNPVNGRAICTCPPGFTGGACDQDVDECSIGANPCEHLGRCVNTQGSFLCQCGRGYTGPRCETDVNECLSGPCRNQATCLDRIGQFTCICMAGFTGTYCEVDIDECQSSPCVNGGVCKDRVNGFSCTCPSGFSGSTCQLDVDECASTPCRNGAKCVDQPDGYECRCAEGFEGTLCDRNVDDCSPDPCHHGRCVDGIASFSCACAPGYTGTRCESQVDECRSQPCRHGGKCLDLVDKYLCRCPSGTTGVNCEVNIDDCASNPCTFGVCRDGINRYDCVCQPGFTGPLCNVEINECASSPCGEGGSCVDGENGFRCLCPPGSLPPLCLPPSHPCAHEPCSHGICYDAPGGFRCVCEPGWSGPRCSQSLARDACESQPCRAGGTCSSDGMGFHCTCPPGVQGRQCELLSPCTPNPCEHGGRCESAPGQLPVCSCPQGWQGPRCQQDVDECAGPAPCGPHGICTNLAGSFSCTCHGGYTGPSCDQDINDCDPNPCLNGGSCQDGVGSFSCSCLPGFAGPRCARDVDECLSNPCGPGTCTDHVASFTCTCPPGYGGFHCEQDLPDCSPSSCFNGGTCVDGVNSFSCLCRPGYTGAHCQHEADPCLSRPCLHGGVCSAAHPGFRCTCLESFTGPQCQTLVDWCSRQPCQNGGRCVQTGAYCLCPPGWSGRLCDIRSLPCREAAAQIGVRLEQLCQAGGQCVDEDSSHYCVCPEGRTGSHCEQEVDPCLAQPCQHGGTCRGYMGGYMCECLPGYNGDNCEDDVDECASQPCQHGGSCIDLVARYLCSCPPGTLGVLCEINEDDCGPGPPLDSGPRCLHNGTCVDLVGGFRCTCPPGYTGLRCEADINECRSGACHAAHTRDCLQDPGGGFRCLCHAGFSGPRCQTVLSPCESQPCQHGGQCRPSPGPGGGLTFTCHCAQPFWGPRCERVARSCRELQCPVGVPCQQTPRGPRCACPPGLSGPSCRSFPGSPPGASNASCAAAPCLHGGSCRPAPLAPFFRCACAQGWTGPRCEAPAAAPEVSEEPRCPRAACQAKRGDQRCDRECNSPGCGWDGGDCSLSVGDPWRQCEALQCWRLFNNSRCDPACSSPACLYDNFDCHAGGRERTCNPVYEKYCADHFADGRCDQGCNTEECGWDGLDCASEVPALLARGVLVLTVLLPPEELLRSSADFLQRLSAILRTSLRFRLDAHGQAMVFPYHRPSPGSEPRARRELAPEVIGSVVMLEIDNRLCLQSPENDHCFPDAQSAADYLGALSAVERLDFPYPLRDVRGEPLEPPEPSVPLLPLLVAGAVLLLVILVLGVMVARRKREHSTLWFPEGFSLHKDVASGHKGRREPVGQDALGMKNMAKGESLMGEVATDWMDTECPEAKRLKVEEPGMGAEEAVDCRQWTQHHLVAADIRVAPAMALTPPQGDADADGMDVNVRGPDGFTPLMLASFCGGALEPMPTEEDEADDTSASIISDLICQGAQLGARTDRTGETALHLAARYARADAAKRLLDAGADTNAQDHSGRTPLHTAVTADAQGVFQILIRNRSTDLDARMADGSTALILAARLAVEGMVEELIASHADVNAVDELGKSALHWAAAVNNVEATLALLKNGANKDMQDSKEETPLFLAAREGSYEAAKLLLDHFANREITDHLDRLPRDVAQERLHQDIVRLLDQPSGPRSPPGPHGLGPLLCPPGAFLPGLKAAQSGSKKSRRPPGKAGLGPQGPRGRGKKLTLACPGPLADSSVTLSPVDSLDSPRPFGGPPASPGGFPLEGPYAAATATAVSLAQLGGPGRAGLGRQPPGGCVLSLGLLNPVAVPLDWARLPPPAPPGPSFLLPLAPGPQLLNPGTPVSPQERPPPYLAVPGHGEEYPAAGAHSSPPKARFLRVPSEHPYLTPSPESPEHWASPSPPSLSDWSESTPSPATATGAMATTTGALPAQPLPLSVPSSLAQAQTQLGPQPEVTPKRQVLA

[20] = small-molecule microarray binders of probe aEGFR, primary screen, biochemical, biotinylated probe, 635/667 nm fluorescence (AID 1097); details: higher = more signal;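 also: probe is a biotinylated anti-EGFR antibody binding compounds printed on slides; score combines fluorescence near 667 nm and signal to noise of each spot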

| SMILES | composite z-score [1] | composite z-score [2] | composite z-score [3] | composite z-score [4] | composite z-score [5] | composite z-score [6] | composite z-score [7] | z-score [8] | composite z-score [9] | composite z-score [10] | composite z-score [11] | z-score [12] | z-score [13] | z-score [14] | composite z-score [15] | z-score [16] | composite z-score [17] | composite z-score [18] | composite z-score [19] | composite z-score [20] |
| --- | --- | --- | --- | --- | --- | --- | --- | --- | --- | --- | --- | --- | --- | --- | --- | --- | --- | --- | --- | --- |
| [N-]=[N+]=Nc1ccccc1C[C@]1(C(=O)NCCN2CCOCC2)COC(c2ccc(OCCCO)cc2)=N1 | 0.295 | 1.26 | -0.27 | -0.0786 | 0.722 | 1.55 | 1.39 | 0.706 (inactive) | 0.143 | -0.0994 | 1.29 | -0.877 (inactive) | -2.27 (inactive) | -1.46 (inactive) | 3.03 | 2.56 (inactive) | 0.194 | 0.0424 | 0.0221 | 0.0433 |
| COC(=O)C1(CC(C)C)C=C2C(=C(c3ccccc3)C(=O)C2C)CN1 (stereo not given) | 1.92 | 0.442 | 0.669 | 0.746 | 1.1 | 1.02 | 0.78 | 1.19 (inactive) | 1.15 | 0.935 | -0.291 | -0.201 (inactive) | 0.424 (inactive) | 1.71 (inactive) | 2.16 | -0.326 (inactive) | 1.1 | -1.13 | 0.141 | 0.917 |
| COC(=O)C1=CC(CCCO)=CC(c2ccc(CN3CCCC3)cc2)N(Cc2cccc(OC(F)(F)F)c2)C=C1C(=O)OC (stereo not given) | 0.928 | -0.185 | -0.0361 | 0.419 | 1.44 | 1.79 | 1.11 | -0.616 (inactive) | 0.857 | -0.0994 | 1.44 | -1.22 (inactive) | -9.89 (active) | -1.11 (inactive) | 3.31 | -2.59 (inactive) | 0.373 | -0.116 | 0.888 | -0.0418 |
| O=C1C2C=CC(C(O)C3CC=CCC3)N(Nc3ccccc3)C2C(=O)N1c1ccccc1 (stereo not given) | 0.877 | -0.129 | 0.122 | 0.397 | 1.61 | 1.3 | 1.28 | -1.16 (inactive) | 1.89 | -0.323 | 1.24 | 0.399 (inactive) | -0.428 (inactive) | 0.662 (inactive) | 3.09 | -1.6 (inactive) | 0.401 | -0.146 | 1.06 | 0.153 |
| COC(=O)c1c(CC[C@@H](CO)NC(=O)N[C@@H](C)Cn2cc(-c3ccccn3)nn2)oc(C(C)=O)c1C(=O)OC | -0.291 | 0.334 | -0.076 | 0.384 | -0.127 | 1.66 | 1.29 | 0.224 (inactive) | -0.205 | -0.0237 | 1.39 | -0.441 (inactive) | -0.705 (inactive) | 0.198 (inactive) | 1.42 | -0.608 (inactive) | -0.115 | 1.43 | 0.794 | -0.164 |
| O=C(c1ccccc1)N1C(=O)[C@]2(Cc3ccccc31)N=C(c1ccc(OCCCO)cc1)O[C@@H]2c1ccccc1 | -0.203 | -0.0033 | -0.061 | 0.821 | 0.562 | 1.61 | 1.3 | -1.76 (inactive) | 0.313 | 0.252 | 1.54 | 0.525 (inactive) | 0.171 (inactive) | 3.7 (inactive) | 3.25 | 0.0249 (inactive) | -0.0059 | 1.12 | 1.07 | -0.157 |
